Results taken from PubChem BioAssay (NCI).
The panel holds about 83,000 compounds, 20% with a hit somewhere; the sample as a whole holds those more often.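 Testing used 96-well plates and a 48-hour single-concentration exposure. Example: -40 means 40% of the starting cells died.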 Calls of active or inactive are those of the source. How the source made its calls: active means growth percent below 10; inactive means the rest.

These compounds were tested on UO-31 renal (assay: NCI-60 one-dose screen, 48 h (100 = growth as untreated, 0 = no growth, -100 = all killed)). Settings: 10 µM unless noted.
In the case of `COc1cc2c(cc1OC)C(C)N(S(N)(=O)=O)CC2` (stereo not drawn), the growth is reported as 81.9% (inactive). `CCCC/C(CC)=N\NS(=O)(=O)c1ccc([N+](=O)[O-])cc1` was tested, and the growth was 83.3% (inactive). `O=[N+]([O-])c1ccc(O)cc1Br` was tested, and the growth was 83.8% (inactive).

These compounds were tested on TK-10 renal in the same assay as above. Settings: 10 µM unless noted.
In the case of `COc1ccc(C(O)c2cc3c(N)c(C(=O)Nc4cccc(Br)c4)sc3nc2C)cc1` (stereo not drawn), the growth is reported as 62.9% (inactive). For `CC/C(=C(/c1ccc(Cl)cc1)c1ccc(OCCN2CCCCC2)cc1)c1ccc(OC)cc1`, the growth was 80.7% (inactive). In the case of `CCOC(=O)c1c2c(n3cccc(F)c13)C(=O)c1ncccc1C2=O`, the growth is reported as 36.8% (inactive). In the case of `CC(=O)O[C@@H]1C[C@]2(C(C)C)O[C@@]1(C)[C@@H]1CCC(C)=C1[C@@H]2OC(=O)/C=C/c1ccccc1`, the growth is reported as 95.4% (inactive). For `O=C(O)c1ccc(-n2cc(/C=N/Nc3ccccc3)c(-c3ccc(F)cc3F)n2)cc1`, the growth was 57.4% (inactive). In the case of `O=C(NCc1ccc(Cl)cc1Cl)C1CCC(=O)N1c1cccs1` (stereo not drawn), the growth is reported as 98.8% (inactive). In the case of `CCSc1oc(-c2ccccc2)nc1[P+](c1ccccc1)(c1ccccc1)c1ccccc1`, the growth is reported as 24.1% (inactive). For `O=C1C(=O)N(Cc2ccc(-c3ccccc3)cc2)c2ccc(OC(F)(F)F)cc21`, the growth was 63.9% (inactive). In the case of `Cc1nc2sc(C(=O)Nc3ccc(Br)cc3)c(N)c2cc1C(O)c1ccccc1` (stereo not drawn), the growth is reported as 85.4% (inactive). In the case of `O=C(Cn1cc(CSc2nc3ccccc3o2)nn1)Nc1ccc(F)cc1F`, the growth is reported as 117% (inactive). `COC(=O)c1nc(-c2ccc(C)cc2)oc1S(=O)(=O)c1cccc(OC)c1` was tested, and the growth was 64.8% (inactive). `COc1ccc(C/C(C)=C(/c2ccc(OCCN(C)C)cc2)c2ccc(OC(=O)NCc3ccccc3)cc2)cc1` was tested, and the growth was 78.5% (inactive). With `COc1ccc(/C=C(\C#N)n2nnc3cc(F)c(F)cc32)cc1` the growth was 72.4% (inactive). In the case of `COC(=O)c1c2c(c(C)[n+]([O-])c1C)C(=O)C(NCc1cccc(OC)c1)=CC2=O`, the growth is reported as 104% (inactive). In the case of `COc1ccc(-c2nc3cc(C(=O)NCc4ccccc4)ccc3n2C2CCCCC2)cc1`, the growth is reported as 90.9% (inactive). In the case of `CCN(CC)CCn1c2ccc(OC)cc2c2sc3cc(OC)ccc3c(=O)c21`, the growth is reported as 49.2% (inactive). With `COc1ccc(C(=O)N2c3ccccc3Sc3ccccc32)c(OC)c1` the growth was 55.8% (inactive). For `CCN1CCN(C(=O)[C@]23CCC(C)(C)C[C@@H]2C2=CC[C@@H]4[C@@]5(C)CCC(=O)C(C)(C)[C@@H]5CC[C@@]4(C)[C@]2(C)CC3)CC1`, the growth was 80.4% (inactive). With `Clc1ccc2c(NC3CCC(N4CCOCC4)CC3)ccnc2c1` (stereo not drawn) the growth was 80.8% (inactive). In the case of `CCCOC(=O)Nc1nc2ccc(SCC(C)C)cc2s1`, the growth is reported as 50.4% (inactive). `COc1ccc(Nc2ncc(Br)c(NCCCNC(=O)c3cccs3)n2)cc1` was tested, and the growth was 24.3% (inactive). `N#Cc1c(-c2ccccc2)cc(-c2ccc(Nc3nc(Nc4ccc(Cl)cc4)nc(Nc4ccc(Cl)cc4)n3)cc2)nc1N` was tested, and the growth was -60.1% (active). With `COC(=O)c1c(C)c2n(c1C)C(=O)C(c1ccccc1)=C2` the growth was 143% (inactive). With `COc1ccc(Nc2ncc(Br)c(NCCCNC(=O)C3CCCC3)n2)cc1` the growth was 23.3% (inactive). In the case of `C=CCn1c(C)nc2ccc(Nc3nc(Nc4ccc5nc(C)n(CC=C)c5c4)c4ccccc4n3)cc21`, the growth is reported as -88.5% (active). In the case of `O=C(O)c1cn(C2CC2)c2cc(N3CCN(Cc4ccc5ccccc5c4O)CC3)c(F)cc2c1=O`, the growth is reported as 67.7% (inactive). With `N#C/C(=C\c1c(-c2ccccc2)[nH]c2ccccc12)C(N)=O` the growth was 124% (inactive). `COc1ccc(C2CC(c3ccc(Nc4nc(Nc5ccccc5)nc(Nc5ccccc5)n4)cc3)=NN2C(C)=O)cc1` (stereo not drawn) was tested, and the growth was 104% (inactive). In the case of `COc1cc2c(c(OC)c1OC)CCC(c1cccc(C(=O)Nc3cccc(Cl)c3)c1)O2` (stereo not drawn), the growth is reported as 70.4% (inactive). In the case of `COc1cc(OCc2cccc(Br)c2C)cc(OC)c1C=O`, the growth is reported as 45.4% (inactive). For `COC1=CC(c2ccc[nH]2)=N/C1=C\c1[nH]c(C)c(C(=O)OC(C)C)c1C`, the growth was 3.42% (active). For `CCCc1c(OC(=O)c2ccccc2)nc2[nH]c(=O)sc2c1C`, the growth was 96.1% (inactive). With `CN(C)c1ccc(-c2c(C#N)c(N)nn2C(=O)c2ccc(NC(=O)c3ccccn3)cc2)cc1` the growth was 110% (inactive). `CC1CCN(CCOc2ccc(CNc3ccc4nc(CCC5CCCCC5)[nH]c4c3)cc2)CC1` was tested, and the growth was 73.1% (inactive). With `COc1cc2c(cc1OCCCN1CCN(CCCOc3cc4c(cc3OC)C(=O)N3CCC[C@H]3C=N4)CC1)C=CC(C)(C)O2` the growth was -83.6% (active). In the case of `Oc1c(I)cc(I)cc1CNCCN(Cc1ccccn1)Cc1ccccn1`, the growth is reported as -91.5% (active). `O=CN1N=C(c2cccc(Nc3ccnc4cc(Cl)ccc34)c2)CC1c1ccccc1` (stereo not drawn) was tested, and the growth was 32.2% (inactive). In the case of `COc1cc2c(cc1OC)C(C)N(S(N)(=O)=O)CC2` (stereo not drawn), the growth is reported as 103% (inactive). `CCCC/C(CC)=N\NS(=O)(=O)c1ccc([N+](=O)[O-])cc1` was tested, and the growth was 93.4% (inactive). With `O=[N+]([O-])c1ccc(O)cc1Br` the growth was 99.9% (inactive).
